PLK1 PBD inh = Plk1 (human) PBD binding inhibition | P53350 | Plk1 PBD phosphopeptide binding, fluorescence polarization | inhibition, %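 (tested at about 20 µM)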 | actives 0.13% (n = 97,000); in the data active = inhibition above about 34%, passing the limit was not always enough
CYP2C19 inhib = human CYP2C19 inhibition. P33261. CYP2C19 Supersomes, luciferin-H EGE luminescence, 30 min. inhibition, % at 5 µM. actives 21% (n = 96,000);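 active = CYP2C19 inhibition above a set limit at 5 µM in the primary screen, cut at about 50% in these data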;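 also: plate controls were negative control wells for no effect and 2.5 mM tranylcypromine positive control for full effect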
Target sequence (P33261 whole entry, looked up): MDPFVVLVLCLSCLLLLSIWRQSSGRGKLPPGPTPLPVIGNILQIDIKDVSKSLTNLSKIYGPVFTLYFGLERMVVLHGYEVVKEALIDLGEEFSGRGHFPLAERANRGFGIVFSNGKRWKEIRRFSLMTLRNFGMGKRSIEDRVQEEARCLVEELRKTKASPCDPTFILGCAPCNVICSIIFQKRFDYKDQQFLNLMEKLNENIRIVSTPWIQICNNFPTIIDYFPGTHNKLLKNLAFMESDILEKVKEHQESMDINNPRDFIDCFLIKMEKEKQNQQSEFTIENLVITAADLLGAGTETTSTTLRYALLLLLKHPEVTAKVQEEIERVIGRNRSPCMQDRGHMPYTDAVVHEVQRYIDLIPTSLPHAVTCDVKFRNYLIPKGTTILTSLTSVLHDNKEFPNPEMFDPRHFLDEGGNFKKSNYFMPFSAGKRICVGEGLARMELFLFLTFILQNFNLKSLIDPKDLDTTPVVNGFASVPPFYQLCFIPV
CYP2C9 act = increases human cytochrome P450 2C9 activity | activation factor at 5 µM | actives 1.4% (n = 96,000) | recombinant CYP2C9, luciferin-H conversion, luminescence; hits give high values; factor 1 = untreated enzyme, 0 = blocked | P11712 | AID 1024;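 active = activation factor of 2 or more for CYP2C9 at a 5 µM dose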;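 also: 0 = sulfaphenazole-blocked wells and 1 = vehicle-only wells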
CYP2C9 inh = inhibitors of human CYP2C9; P11712; CYP2C9 Supersomes, luciferin-H conversion, luminescence; inhibition, % at 5 µM; actives 20% (n = 96,000); AID 777;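 active = blocking of liver enzyme CYP2C9 beyond about 50% at 5 µM, limit read from the data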
CYP2C19 activ = activators of human cytochrome P450 2C19; 96,000 tested, under 10 active; recombinant CYP2C19, luciferin-H EGE luminescence; hits give high values; 0 = fully inhibited enzyme, 1 = untreated enzyme; activation factor at 5 µM; P33261;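 active = activation factor of at least 2 at 5 µM in the primary screen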;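 also: 0 = wells with 2.5 mM tranylcypromine and 1 = vehicle-only wells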
PLK1 inh = blocks human PLK1 kinase activity | P53350 | recombinant PLK1 kinase, TR-FRET peptide phosphorylation | inhibition, % at 10 µM | actives 0.53% (n = 97,000) | AID 619;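 active = inhibition of 50% or more in the single-concentration screen; inactive = inhibition below 50%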;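 also: 0% = DMSO max control and 100% = H-89 dihydrochloride min control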
Numbers without * were called inactive. Shown are actives, neighbours in structure and some others; about 28% of the full set was active somewhere.

Screening CCC(=O)N1c2ccccc2NC2=C(C(=O)CCC2)C1c1cccnc1 (stereo not given) returned CYP2C19 inhib 5, CYP2C9 act 0.7, CYP2C9 inh 33 and CYP2C19 activ 0.9.
`CCn1c2ccccc2c2nnc(SCc3ccccc3)nc21` gave CYP2C19 inhib 27, CYP2C9 act 0.7, CYP2C9 inh 25 and CYP2C19 activ 0.7.
`COc1ccc(CN(CCCN2CCOCC2)S(=O)(=O)N(C)C)cc1OC` gave PLK1 PBD inh -27, CYP2C19 inhib 9, CYP2C9 act 1, CYP2C9 inh 3, CYP2C19 activ 0.9 and PLK1 inh -9.
`COc1ccccc1CNc1cc(CSc2ccc(Cl)cc2)nc(C)n1` gave PLK1 PBD inh -23, CYP2C19 inhib 91*, CYP2C9 act 0.1, CYP2C9 inh 94*, CYP2C19 activ 0.1 and PLK1 inh -9.
`CCN(CC)S(=O)(=O)c1ccc(Br)c(OC)c1` gave PLK1 PBD inh 20, CYP2C19 inhib 82*, CYP2C9 act 1.9, CYP2C9 inh -85, CYP2C19 activ 0.2 and PLK1 inh -7.
`C=CCn1c(COc2ccc(Cl)cc2)nnc1SCC(=O)NCC(=O)OCC` gave PLK1 PBD inh -8, CYP2C19 inhib 35, CYP2C9 act 0.6, CYP2C9 inh 42, CYP2C19 activ 0.6 and PLK1 inh 3.
Screening CS(=O)(=O)N1CCN(c2ccc(NC(=O)c3ccc(-c4ccc(Cl)cc4)o3)cc2)CC1 returned PLK1 PBD inh 11, CYP2C19 inhib 21, CYP2C9 act 0.9, CYP2C9 inh 6, CYP2C19 activ 0.8 and PLK1 inh 0.
Screening COC(=O)c1ccc(Oc2nc(C)cc(Oc3ccccc3)n2)cc1 returned PLK1 PBD inh -8 and PLK1 inh -3.
For Cc1ccc(CNc2oc(-c3ccco3)nc2S(=O)(=O)c2ccccc2)cc1 the results were PLK1 PBD inh -5 and PLK1 inh -17.
`O=P(Cc1ccncc1)(c1ccccc1)c1ccccc1` gave PLK1 PBD inh 4, CYP2C19 inhib 60*, CYP2C9 act 1, CYP2C9 inh -3, CYP2C19 activ 0.4 and PLK1 inh -3.
Screening Cc1ccc(-n2[nH]c(C)c(/C=N/n3c(C)nc4ccccc4c3=O)c2=O)cc1 returned PLK1 PBD inh -7, CYP2C19 inhib 30, CYP2C9 act 0.4, CYP2C9 inh 55*, CYP2C19 activ 0.7 and PLK1 inh -8.
CCOc1ccc(-c2[nH]nc3c2C(c2ccc(O)cc2)C(C#N)=C(N)O3)cc1 (stereo not given) was read as PLK1 PBD inh 26, CYP2C19 inhib 18, CYP2C9 act 0.7, CYP2C9 inh 32, CYP2C19 activ 0.8 and PLK1 inh -7.
Screening CCOC(=O)CSc1ncc(OC)c(Sc2ccc(OC)cc2)n1 returned PLK1 PBD inh -5, CYP2C19 inhib 40, CYP2C9 act 0.2, CYP2C9 inh 84*, CYP2C19 activ 0.6 and PLK1 inh 0.
c1csc(C(c2nnnn2C2CCCCC2)N2CCN(c3nc4ccccc4s3)CC2)c1 (stereo not given) was read as PLK1 PBD inh 3 and PLK1 inh -8.
`O=C(O)c1nn(-c2ccc(Cl)cc2)ccc1=O` gave PLK1 PBD inh -11, CYP2C19 inhib -7, CYP2C9 act 1.1, CYP2C9 inh -9, CYP2C19 activ 1.1 and PLK1 inh -15.
Screening Oc1ccc(-c2cccc(-c3ccc(O)cc3)n2)cc1 returned PLK1 PBD inh 24, CYP2C19 inhib 27, CYP2C9 act 0.4, CYP2C9 inh 61*, CYP2C19 activ 0.7 and PLK1 inh 2.
C/C=C/Cn1c(SCCCc2ccccc2)nc2c1c(=O)[nH]c(=O)n2C was read as PLK1 PBD inh -5, CYP2C19 inhib 58*, CYP2C9 act 0.2, CYP2C9 inh 77*, CYP2C19 activ 0.4 and PLK1 inh -9.
For O=C(c1ccc(C(=O)N2CCCc3ccccc32)nc1)N1CCCc2ccccc21 the results were CYP2C19 inhib 12, CYP2C9 act 0.9, CYP2C9 inh 11 and CYP2C19 activ 0.9.
Cc1sc(NC(=O)c2ccco2)c(CN2CCC(C)CC2)c1C was read as PLK1 PBD inh -20, CYP2C19 inhib 36, CYP2C9 act 0.7, CYP2C9 inh 27, CYP2C19 activ 0.6 and PLK1 inh -7.
